Source: PubChem BioAssay AID568 (Sanford-Burnham Center for Chemical Genomics, 2006)
Hit rate of the full screen: of about 83,000 compounds, fewer than 10 were called active. How the calls were made is not given here. A selection follows. Potency and affinity values are given separately.

biological target: Heat shock cognate 71 kDa protein (Homo sapiens) (UniProt P11142); test: small molecules displacing fluorescent ligand from Hsc70 – biochemical, fluorescence polarization, primary screen (AID 568); conditions: mP, at 20 µM, hits give high values
Sequence (P11142 whole entry, looked up): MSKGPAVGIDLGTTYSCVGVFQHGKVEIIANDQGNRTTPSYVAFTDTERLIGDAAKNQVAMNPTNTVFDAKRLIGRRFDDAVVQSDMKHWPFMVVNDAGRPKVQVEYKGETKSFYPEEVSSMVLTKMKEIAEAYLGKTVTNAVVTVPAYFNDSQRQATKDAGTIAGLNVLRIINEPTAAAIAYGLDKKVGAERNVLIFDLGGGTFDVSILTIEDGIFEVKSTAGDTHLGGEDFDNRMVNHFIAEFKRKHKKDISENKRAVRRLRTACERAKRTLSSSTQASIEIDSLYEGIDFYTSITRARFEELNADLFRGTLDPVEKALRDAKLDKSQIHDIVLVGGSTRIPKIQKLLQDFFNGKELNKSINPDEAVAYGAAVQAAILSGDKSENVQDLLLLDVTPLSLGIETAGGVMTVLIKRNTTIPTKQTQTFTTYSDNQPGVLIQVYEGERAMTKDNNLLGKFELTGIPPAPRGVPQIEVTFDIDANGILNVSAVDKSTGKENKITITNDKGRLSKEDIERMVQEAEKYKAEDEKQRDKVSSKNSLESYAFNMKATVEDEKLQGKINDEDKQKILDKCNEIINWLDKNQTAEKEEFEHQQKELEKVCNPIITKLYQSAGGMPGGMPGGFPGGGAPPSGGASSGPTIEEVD
Sequence (P11142 whole entry, looked up): as above

displacement, inactive:
CCOC(=O)c1sc(=S)n(-c2ccccc2OC)c1N 4.2%, COc1ccc(N(CC(=O)Nc2cc(OC)ccc2OC)S(=O)(=O)c2c(C)nn(C)c2C)cc1 -0.1%, Oc1c(Cl)cc(Cl)cc1Sc1cc(Cl)cc(Cl)c1O 11.6%, Oc1c(Cl)cc(Cl)c2c1NCCC2 1%, NC(=O)CSc1nnc(Cc2ccc3c(c2)OCO3)n1C1CCCCC1 -4.2%, COc1cccc(Nc2c(F)c(F)c(F)c(F)c2C(=O)O)c1 3.7%, CC1(C)CC(=O)C2=C(C1)OC(N)=C(C#N)C21C(=O)N(Cc2ccccc2Cl)c2ccccc21 (stereo not given) -38.5%, O=C(CSc1nc(-c2ccco2)cc(C(F)(F)F)n1)NC1CCCCCCC1 -4.2%, Cc1ccc2c(c1)N(Cc1ccc3c(c1)OCO3)C(=O)C(C)O2 (stereo not given) -2.1%, O=C(Cn1cnc2c(nnn2Cc2ccccc2)c1=O)N1CCCc2ccccc21 2%, CC(=O)NCCc1ccc(S(=O)(=O)NC2OC(=O)c3ccccc32)cc1 (stereo not given) -3.3%, CC1(C)Cc2c(c(N3CCOCC3)nc3sc4c(=O)[nH]cnc4c23)CS1 -5%, C=CCN1C(=O)C2C(C(=O)NCc3ccccc3)C3C=CC2(O3)C1C(=O)NC(C)(C)C (stereo not given) -3.6%, O=C1CCCCCN1CSc1nc2ccccc2s1 5.1%, CCOC(=O)N1CCN(C(=O)CN(c2ccc3c(c2)OCO3)S(C)(=O)=O)CC1 0.1%, Oc1ccccc1-c1cc(-c2ccco2)[nH]n1 1.3%, CC(=O)Nc1ccc(S(=O)(=O)N(C)CC(=O)Nc2ccccc2N2CCOCC2)cc1 -0.5%, COc1ccc(-c2nc(CS(=O)CC(=O)NCc3cccnc3)c(C)o2)cc1 (stereo not given) 1.8%, Cc1ccc(C)c(N(CC(=O)NC2CCCC2)C(=O)CCCC(=O)Nc2ccccn2)c1 4.6%, CN1CCc2c(sc3c2C(=O)NC(/C=C/c2ccco2)N3)C1 (stereo not given) 5.2%, CCOc1c(Cl)cc(C(=O)NCCN2CCCCC2)cc1Cl -10.7%, Cc1ccccc1NC(=O)Cn1cccc1 -0.7%, Cc1ccc(-c2nn3c(-c4ccco4)nnc3c3ccccc23)cc1S(=O)(=O)NCC1CCCO1 (stereo not given) 1%, CC1CC(C)CN(CCCNC(=O)C2CCN(S(=O)(=O)N3CCCCC3)CC2)C1 (stereo not given) -3.8%, O=C(Nc1ccc(-c2nc3ccccc3[nH]2)cc1)c1ccco1 -7.1%, CC(C)N(C#N)c1nc(N2CCOCC2)nc(N2CCOCC2)n1 9.4%, CC1=C(C(=O)N(C)CCC#N)C2(CCCCC2)OC1=O -1.4%, O=C(NC(Cc1ccccc1)c1nc2ccccc2[nH]1)C1CC(=O)N(c2ccc3c(c2)OCCO3)C1 (stereo not given) -10.1%, Cc1ccc(C(=O)Nc2cc(=O)n(C)c(=O)n2C)o1 5.3%, O=C(CCCn1c(=S)[nH]c2cc3c(cc2c1=O)OCO3)N1CCN(c2ccccn2)CC1 -4.4%, Cc1cnc(NC(=O)c2cc3c(C)nn(-c4ccccc4)c3s2)s1 -5.6%, CC1CCN(C(=O)c2cc(-c3ccccc3O)on2)CC1 -5%, CCOC(=O)C1CCCN(CCC(=O)Nc2ccc(C)cc2)C1 (stereo not given) -2.2%, CCCCN(C(=O)CNC(=O)c1ccco1)C(C(=O)NC1CCCC1)c1ccc(OC)cc1 (stereo not given) 2.3%, O=C(Nc1ccc(F)c(F)c1)c1cccnc1 -5.4%, Cc1cc(C(=O)CN2C(=O)NC(c3ccccc3)(c3ccccc3)C2=O)c(C)n1Cc1ccccc1 -22.9%, Cc1nnc(SCC(=O)Nc2ccc(S(=O)(=O)N3CCCCC3)cc2)s1 -3.1%, CN(C)S(=O)(=O)c1ccc(NC(=O)c2c(F)cccc2Cl)cc1 -2.2%, Cc1c(C(=O)OCC(=O)N2c3ccccc3CC2C)oc2ccccc12 (stereo not given) -0.6%, O=C(NCCN1CCOCC1)Nc1ccc(Cl)cc1Cl -6.7%
